Outcome and AC50 data for 7 compounds are collected here from PubChem BioAssay (EPA / NIEHS).

Holding throughout (settings): mRNA level, 48 h; actives raise or lower the signal
Read-out in experiment [1]: Early growth response protein 1 (EGR1) transcription factor, EGR1 (gene 1958)
Briefly: LTEA_HepaRG_EGR1: Life Technologies and Expression Analysis (LTEA) Assay for Early growth response protein 1 (EGR1) transcription factor using HepaRG (AID 2283490). An outline of the steps:
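Differentiated human HepaRG cells in serum-free induction medium were exposed in duplicate for 48 h to eight concentrations (top 100 uM, half-log steps) in 0.5% DMSO. EGR1 mRNA was quantified by qRT-PCR, normalized to ACTB, GAPDH and POLR2A, and fitted bidirectionally versus DMSO.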

Read-out in experiment [2]: Ezrin (EZR), EZR (gene 7430)
The experiment can be described thus: LTEA_HepaRG_EZR: Life Technologies and Expression Analysis (LTEA) Assay for Ezrin (EZR) using HepaRG (AID 2283491). An outline of the steps:
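EZR transcript levels came from Fluidigm qRT-PCR and were normalized to three housekeeping genes after 48 h chemical exposure of HepaRG cells. Dosing used an 8-point half-log series with a 100 uM top concentration in 0.5% DMSO, tested in duplicate; both directions were fitted versus vehicle.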

Read-out in experiment [3]: Cytochrome P450 3A7 (Homo sapiens) (UniProt P24462)
Briefly: LTEA_HepaRG_CYP3A7: Life Technologies and Expression Analysis (LTEA) Assay for CYP3A7 using HepaRG (AID 2283492). Summed up:
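CYP3A7 transcript measured by qRT-PCR (ACTB, GAPDH, POLR2A normalization) after 48 h chemical exposure of HepaRG cells in duplicate. Eight half-log concentrations, maximum 100 uM, 0.5% DMSO vehicle; bidirectional curve fitting against DMSO baseline.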

Read-out in a further experiment: CYP3A5 (gene 1577)
Briefly: LTEA_HepaRG_CYP3A5: Life Technologies and Expression Analysis (LTEA) Assay for CYP3A5 using HepaRG (AID 2283493). Summed up: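 Differentiated HepaRG cells in serum-free induction medium were dosed 48 h with test chemicals (8-point half-log series, top 100 uM, 0.5% DMSO, duplicate). CYP3A5 mRNA measured by qRT-PCR, normalized to ACTB, GAPDH, POLR2A; bidirectional fit versus DMSO.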

Read-out in experiment [4]: Fatty Acid-Binding Protein 1 (FABP1), FABP1 (gene 2168)
Briefly: LTEA_HepaRG_FABP1: Life Technologies and Expression Analysis (LTEA) Assay for Fatty Acid-Binding Protein 1 (FABP1) using HepaRG (AID 2283494). An outline of the steps: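 Differentiated human HepaRG cells were exposed in duplicate for 48 h in serum-free induction medium to 8-point half-log concentration series topping at 100 uM in 0.5% DMSO. FABP1 mRNA measured by TaqMan qRT-PCR, normalized to ACTB/GAPDH/POLR2A; bidirectional fit versus DMSO.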

Read-out in experiment [5]: Cytochrome P450 4A22 (Homo sapiens) (UniProt Q5TCH4)
The experiment can be described thus: LTEA_HepaRG_CYP4A22: Life Technologies and Expression Analysis (LTEA) Assay for Cytochrome P450 4A22 (CYP4A22) using HepaRG (AID 2283495). An outline of the steps:
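Gene expression measured by qRT-PCR against three housekeeping genes (ACTB, GAPDH, POLR2A), with gain or loss fitted relative to 0.5% DMSO vehicle. HepaRG cultures received 48 h chemical treatment, top concentration 100 uM, half-log steps, duplicate wells.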

Read-out in experiment [6]: Cytochrome P450 7A1 (Homo sapiens) (UniProt P22680)
The experiment can be described thus: LTEA_HepaRG_CYP7A1: Life Technologies and Expression Analysis (LTEA) Assay for Cytochrome P450 7A1 (CYP7A1) using HepaRG (AID 2283496). Summed up:
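Gene expression endpoint in human HepaRG liver cells treated for 48 h with test chemicals (up to 100 uM, 0.5% DMSO). Values come from bidirectional concentration-response fitting versus DMSO.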

Read-out in experiment [7]: Glutathione S-Transferase (GSTA2), GSTA2 (gene 2939)
The experiment can be described thus: LTEA_HepaRG_GSTA2: Life Technologies and Expression Analysis (LTEA) Assay for Glutathione S-Transferase (GSTA2) using HepaRG (AID 2283497). Summed up:
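Human HepaRG cells, plated 48 h, then exposed in serum-free induction medium for 48 h to eight half-log concentrations up to 100 uM in 0.5% DMSO, duplicate. GSTA2 mRNA by qRT-PCR, normalized to ACTB/GAPDH/POLR2A; bidirectional fit versus DMSO.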

Read-out in experiment [8]: Glutamate-cysteine ligase catalytic (GCLC), GCLC (gene 2729)
Briefly: LTEA_HepaRG_GCLC: Life Technologies and Expression Analysis (LTEA) Assay for Glutamate-cysteine ligase catalytic (GCLC) using HepaRG (AID 2283498). An outline of the steps:
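Differentiated human HepaRG cells, plated 48 h then switched to serum-free induction medium, were exposed in duplicate for 48 h to 8 half-log concentrations topping at 100 uM in 0.5% DMSO. GCLC mRNA was quantified by qRT-PCR against ACTB, GAPDH and POLR2A.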

Read-out in experiment [9]: growth arrest and DNA damage 45 (GADD45G), GADD45G (gene 10912)
Briefly: LTEA_HepaRG_GADD45G: Life Technologies and Expression Analysis (LTEA) Assay for growth arrest and DNA damage 45 (GADD45G) using HepaRG (AID 2283499). Summed up: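 GADD45G transcript level by qRT-PCR (housekeeping-normalized: ACTB, GAPDH, POLR2A) after 48 h chemical treatment of a single HepaRG lot in serum-free induction medium; eight-point half-log series up to 100 uM in 0.5% DMSO, duplicates, up- or down-regulation scored.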

Read-out in experiment [10]: Glutamate-cysteine ligase regulatory (GCLM), GCLM (gene 2730)
Briefly: LTEA_HepaRG_GCLM: Life Technologies and Expression Analysis (LTEA) Assay for Glutamate-cysteine ligase regulatory (GCLM) using HepaRG (AID 2283500). Summed up: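 Differentiated human HepaRG cells exposed 48 h in serum-free induction medium to 8-point half-log concentrations (top 100 uM, 0.5% DMSO), in duplicate. GCLM mRNA quantified by qRT-PCR, normalized to ACTB, GAPDH, POLR2A; bidirectional fitting versus DMSO.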

Read-out in experiment [11]: Glutathione S-transferase M3 (GSTM3), GSTM3 (gene 2947)
The experiment can be described thus: LTEA_HepaRG_GSTM3: Life Technologies and Expression Analysis (LTEA) Assay for Glutathione S-transferase M3 (GSTM3) using HepaRG (AID 2283501). Summed up: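 GSTM3 transcript levels came from Fluidigm TaqMan qRT-PCR normalized to three housekeeping genes, fitted in both directions against DMSO. HepaRG cultures received chemicals for 48 h in serum-free induction medium (0.5% DMSO), 8 half-log concentrations up to 100 uM, duplicate.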

Read-out in experiment [12]: Heat shock 70 kDa protein 1 (HSPA1A), gene 3303
The experiment can be described thus: LTEA_HepaRG_HSPA1A: Life Technologies and Expression Analysis (LTEA) Assay for Heat shock 70 kDa protein 1 (HSPA1A) using HepaRG (AID 2283502). Summed up: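 Differentiated human HepaRG cells in serum-free induction medium were exposed in duplicate for 48 h to eight concentrations (top 100 uM, half-log steps, 0.5% DMSO). HSPA1A mRNA was quantified by qRT-PCR, normalized to ACTB, GAPDH and POLR2A, and fitted bidirectionally against DMSO.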

Read-out in experiment [13]: 3-Hydroxy-3-Methylglutaryl-CoA Synthase 2 (HMGCS2), HMGCS2 (gene 3158)
The experiment can be described thus: LTEA_HepaRG_HMGCS2: Life Technologies and Expression Analysis (LTEA) Assay for 3-Hydroxy-3-Methylglutaryl-CoA Synthase 2 (HMGCS2) using HepaRG (AID 2283504). An outline of the steps:
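Readout is HMGCS2 transcript by qRT-PCR, housekeeping-normalised (ACTB/GAPDH/POLR2A) and fitted bidirectionally against 0.5% DMSO. Differentiated HepaRG cells received chemicals 48 h, duplicate wells, eight half-log concentrations topping at 100 uM.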

Read-out in another experiment: HGF (gene 3082)
The experiment can be described thus: LTEA_HepaRG_HGF: Life Technologies and Expression Analysis (LTEA) Assay for Hepatocyte Growth Facto (HGF) using HepaRG (AID 2283505). Summed up:
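HGF transcript was quantified by TaqMan qRT-PCR against three housekeeping genes after 48 h treatment of HepaRG cells. Exposure ran in duplicate over eight half-log steps topping at 100 uM in 0.5% DMSO vehicle.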

Read-out in experiment [14]: Insulin Like Growth Factor 1 (IGF1), IGF1 (gene 3479)
The experiment can be described thus: LTEA_HepaRG_IGF1: Life Technologies and Expression Analysis (LTEA) Assay for Insulin Like Growth Factor 1 (IGF1) using HepaRG (AID 2283506). An outline of the steps: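 Differentiated human HepaRG cells were dosed for 48 h in serum-free induction medium with 0.5% DMSO, eight half-log concentrations up to 100 uM, in duplicate. IGF1 mRNA was quantified by qRT-PCR normalized to ACTB, GAPDH, POLR2A; bidirectional fitting versus DMSO.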

Read-out in experiment [15]: Insulin-like growth factor-binding protein 1 (IGFBP1), IGFBP1 (gene 3484)
Briefly: LTEA_HepaRG_IGFBP1: Life Technologies and Expression Analysis (LTEA) Assay for Insulin-like growth factor-binding protein 1 (IGFBP1) using HepaRG (AID 2283508). An outline of the steps: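 Read-out is qRT-PCR transcript level normalized to three housekeeping genes, fitted in both directions against 0.5% DMSO. Differentiated HepaRG cells received eight half-log concentrations (top 100 uM) in duplicate for 48 h in serum-free induction medium.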

Read-out in experiment [16]: Hypoxia-inducible factor 1-alpha (Homo sapiens) (UniProt Q16665)
The experiment can be described thus: LTEA_HepaRG_HIF1A: Life Technologies and Expression Analysis (LTEA) Assay for Hypoxia-inducible factor 1 (HIF1A) Trancription factor using HepaRG (AID 2283503). Summed up:
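HepaRG, 48 h exposure, 8-pt half-log series from 100 uM, 0.5% DMSO vehicle, duplicates. Readout: HIF1A transcript by qRT-PCR (Fluidigm array), housekeeping-normalised. Bidirectional curve fit vs DMSO baseline.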

Read-out in experiment [17]: Intercellular Adhesion Molecule 1 (ICAM1), ICAM1 (gene 3383)
The experiment can be described thus: LTEA_HepaRG_ICAM1: Life Technologies and Expression Analysis (LTEA) Assay for Intercellular Adhesion Molecule 1 (ICAM1) using HepaRG (AID 2283507). Summed up: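 ICAM1 transcript levels measured by qRT-PCR, normalized to three housekeeping genes (ACTB, GAPDH, POLR2A), after 48 h chemical exposure of HepaRG cells. Duplicate eight-point half-log series from 100 uM in 0.5% DMSO; gain or loss fitted against vehicle.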

Activity calls are given as the source filed them. Rule for the calls: active = hit-call score of the fitted dose curve at least 0.9, where 1 is the maximum; inactive = score below 0.9.

Cytochrome P450 3A7 (Homo sapiens), sequence (P24462 whole entry, looked up): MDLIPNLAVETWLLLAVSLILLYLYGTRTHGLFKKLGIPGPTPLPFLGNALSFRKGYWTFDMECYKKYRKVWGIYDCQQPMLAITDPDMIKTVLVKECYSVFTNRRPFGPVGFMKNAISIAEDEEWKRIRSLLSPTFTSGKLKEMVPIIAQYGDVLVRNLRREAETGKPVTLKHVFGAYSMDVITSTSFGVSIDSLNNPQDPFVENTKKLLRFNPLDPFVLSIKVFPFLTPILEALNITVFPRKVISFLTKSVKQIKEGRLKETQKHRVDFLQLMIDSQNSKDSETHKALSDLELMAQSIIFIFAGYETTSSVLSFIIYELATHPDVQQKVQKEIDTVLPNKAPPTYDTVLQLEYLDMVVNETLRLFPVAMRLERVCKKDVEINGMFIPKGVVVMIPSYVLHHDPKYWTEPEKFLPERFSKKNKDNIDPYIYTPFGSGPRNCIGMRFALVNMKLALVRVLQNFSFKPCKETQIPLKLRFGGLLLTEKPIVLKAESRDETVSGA
Hypoxia-inducible factor 1-alpha (Homo sapiens), sequence (Q16665 whole entry, looked up): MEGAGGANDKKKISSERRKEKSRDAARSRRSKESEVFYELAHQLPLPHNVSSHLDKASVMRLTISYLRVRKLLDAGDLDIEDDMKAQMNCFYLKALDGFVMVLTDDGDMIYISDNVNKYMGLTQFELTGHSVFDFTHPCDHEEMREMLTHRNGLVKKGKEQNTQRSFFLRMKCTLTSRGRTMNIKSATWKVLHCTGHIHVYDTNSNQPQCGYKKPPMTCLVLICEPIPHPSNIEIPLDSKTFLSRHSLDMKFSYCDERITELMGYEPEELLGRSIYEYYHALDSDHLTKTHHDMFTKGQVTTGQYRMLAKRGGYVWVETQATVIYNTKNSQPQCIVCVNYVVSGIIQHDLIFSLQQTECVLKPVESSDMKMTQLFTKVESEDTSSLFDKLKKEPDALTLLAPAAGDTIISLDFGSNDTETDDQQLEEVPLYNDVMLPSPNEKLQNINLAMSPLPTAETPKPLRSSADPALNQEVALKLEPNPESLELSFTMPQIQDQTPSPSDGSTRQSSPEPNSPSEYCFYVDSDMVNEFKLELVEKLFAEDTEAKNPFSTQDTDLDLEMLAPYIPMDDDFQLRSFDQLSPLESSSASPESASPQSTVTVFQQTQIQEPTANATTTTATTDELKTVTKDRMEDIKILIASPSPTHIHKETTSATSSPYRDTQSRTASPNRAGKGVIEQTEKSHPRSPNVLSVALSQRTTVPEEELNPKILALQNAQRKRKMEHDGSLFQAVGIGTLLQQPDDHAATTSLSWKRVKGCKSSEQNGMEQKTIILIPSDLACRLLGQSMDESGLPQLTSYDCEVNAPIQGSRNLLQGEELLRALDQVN

Regarding `NS(=O)(=O)c1cc2c(cc1Cl)NCNS2(=O)=O`, the compound was classed as inactive (in experiment [1]; in experiment [2]; in [3]; in the experiment with CYP3A5 (gene 1577); in [4]; in experiment [5]). For the same compound, the compound was classed as inactive in experiment [6], in [7], in [8], in experiment [9], in experiment [10] and in experiment [11]. Further, the compound was called inactive (in experiment [12]; in [13]; with HGF (gene 3082); in experiment [14]; in experiment [15]).
As to `C[Si]1(C)O[Si](C)(C)O[Si](C)(C)O[Si](C)(C)O1`, the compound was called inactive (in [2]; in [3]; in the experiment with CYP3A5 (gene 1577); in experiment [4]; in experiment [5]; in experiment [6]). The compound was classed as inactive in experiment [7], in [8], in [10], in experiment [11], in experiment [12] and in experiment [16]. Besides, the result in [13], in experiment [14] and in experiment [15] was inactive.
As for `Cc1cccc([N+](=O)[O-])c1C`, the result (in experiment [1]; in [2]; in experiment [3]; with CYP3A5 (gene 1577); in [4]; in [5]) was inactive. For the same compound, the outcome in [6], in experiment [7], in experiment [8], in experiment [10], in [11] and in experiment [12] was inactive. Also, the compound was called inactive (in experiment [16]; in experiment [13]; with HGF (gene 3082); in experiment [14]; in [17]; in experiment [15]).
Take `CCCCCCCCCCC`: the outcome (in [2]; in experiment [3]; in the experiment with CYP3A5 (gene 1577); in experiment [4]; in experiment [5]; in [6]) was inactive. Also, the call in experiment [7], in [8], in experiment [10], in [11], in experiment [12] and in experiment [16] was inactive. In addition, the compound was called inactive (in [13]; in the experiment with HGF (gene 3082); in experiment [14]; in experiment [17]; in experiment [15]).
As usually defined, the AC50 is the midpoint of the concentration-response curve, whichever way the signal moves. `CCOc1ccc2c(c1)C(C)=CC(C)(C)N2`: the compound was classed as inactive (in experiment [1]; in [2]; with CYP3A5 (gene 1577); in [5]; in [7]; in experiment [8]). For the same compound, the compound was classed as inactive (in experiment [10]; in experiment [11]; with HGF (gene 3082)). For the same compound, the AC50 is 1.12 µM (active) in [3]; 50 µM (active) in [4]; 33.3 µM (active) in experiment [6]; 20 µM (active) in experiment [13]; 12.7 µM (active) in [14]; 50 µM (active) in [15].
Consider `O=c1c(O)c(-c2ccc(O)c(O)c2)oc2cc(O)cc(O)c12`, for which the result (in [1]; in experiment [2]; with CYP3A5 (gene 1577); in experiment [4]; in experiment [5]; in experiment [6]) was inactive. In addition, the result in experiment [7], in experiment [8], in experiment [9], in [10], in [11] and in [12] was inactive. Besides, the call (in [13]; with HGF (gene 3082); in experiment [17]; in experiment [15]) was inactive.
Turning to `CCCCCCCCCCCCCO`, the compound was classed as inactive (in experiment [1]; in experiment [2]; in experiment [3]; in the experiment with CYP3A5 (gene 1577); in experiment [4]; in [5]). The call in experiment [6], in experiment [7], in experiment [8], in [10], in [11] and in [12] was inactive. Further, the compound was classed as inactive in [16], in [13], in [14] and in experiment [15].
